# Source: PubChem BioAssay (National Center for Advancing Translational Sciences (NCATS))
# This is a sample that favours compounds with a hit; in the whole collection about 21% have one here.
# FBPA Giardia inh – qHTS Assay for Inhibitors of Fructose-1,6-bisphosphate Aldolase from Giardia Lamblia; Potency, µM (top dose mostly 59.6 µM), most hits filed as inhibitors; hit rate 0.71% among 290,000; A8B2U2; purified Giardia FBPA; note: nearly all actives have a fitted effect of over 55% in size
# Target sequence (A8B2U2 whole entry, looked up): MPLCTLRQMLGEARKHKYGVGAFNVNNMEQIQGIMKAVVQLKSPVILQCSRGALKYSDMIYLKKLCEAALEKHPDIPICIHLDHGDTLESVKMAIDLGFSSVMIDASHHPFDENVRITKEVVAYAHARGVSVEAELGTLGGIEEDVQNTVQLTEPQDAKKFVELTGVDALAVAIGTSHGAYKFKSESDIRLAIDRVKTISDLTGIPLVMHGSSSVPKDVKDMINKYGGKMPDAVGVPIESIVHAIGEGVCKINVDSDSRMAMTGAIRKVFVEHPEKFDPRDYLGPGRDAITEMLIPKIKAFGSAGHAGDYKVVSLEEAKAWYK
#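 40 nM FBPA preincubated 10 min at RT with compound (up to 57.5 uM final), then substrate plus GAPDH/TPI/NAD/arsenate coupling and diaphorase/resazurin added. Fluorescence read after 20 min at RT, 525/598 nm.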
# Pf growth 96h – Primary qHTS for delayed death inhibitors of the malarial parasite plastid, 96 hour incubation; Potency, µM (top dose mostly 28.7 µM), most hits filed as inhibitors; hit rate 6.9% among 320,000; AID 504834, 2011; P. falciparum luciferase reporter growth, 96 h
#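 P. falciparum expressing integrated firefly luciferase, in erythrocytes at 2% hematocrit, 0.05% parasitemia, incubated with compounds 96 h at 37 C, 5% CO2. Growth inhibition read as loss of luminescence; two-generation exposure targets delayed-death apicoplast inhibitors.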
# NS1 inh – qHTS Assay for Inhibitors of Influenza NS1 Protein Function; Potency, µM (titrated, usually from 46.1 µM); hit rate 0.4% among 270,000; calls by dose curve; note: actives are rising curves; nearly all actives have a fitted effect of over 50% in size
#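 S. cerevisiae expressing influenza A NS1, grown in glucose, washed, then diluted 1:100 into pH 6.0 -URA galactose medium with 23 nl compound. Growth recovery read as OD600; NS1-free strain serves as control.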
# Pf growth 48h – Primary qHTS for delayed death inhibitors of the malarial parasite plastid, 48 hour incubation; AID 504832, 2011; Potency, µM (highest dose often 28.7 µM), usual class: inhibitors; P. falciparum luciferase growth in erythrocytes, 48 h; hit rate 5.9% among 310,000
#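 Luciferase-expressing parasites in RBCs, 2% Hct / 0.1% parasitemia final; RPMI 1640 + 0.5% Albumax; 37 C, 5% CO2, one generation; luminescence read-out, lower signal = inhibition.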
# CHX counter – Cycloheximide Counterscreen for Small Molecule Inhibitors of Shiga Toxin | cell reporter, cycloheximide protein synthesis inhibition counterscreen | max response, % | hit rate 12% among 300,000 | AID 2314, 2010; in the data active = max response mostly above about 13%, no sharp cut-off; inactive = mostly below about 14%; note: read at 38.3 µM for the half of the compounds with a filed dose
# Shiga toxin inh – A qHTS for Small Molecule Inhibitors of Shiga Toxin | Vero cells, Shiga toxin protein synthesis inhibition reporter | inhibition, % at 38.7 µM | hit rate 9.2% among 290,000 | AID 2315, 2010; in the data active = inhibition mostly above about 28%, no sharp cut-off; inactive = mostly below about 43%
# A number is an active result; – = inactive; ? = inconclusive; · = no result given; [ ] = dose if it differs, or a comment. Unless noted, calls come from the whole dose curve; as a rule, active = well fitted curve in the direction sought with a large enough effect; inconclusive = small, poorly fitted or top-dose-only effect, or another doubt; inactive = no such curve, though single readings can be large; an effect the other way counts as inactive or inconclusive.
SMILES,FBPA Giardia inh,Pf growth 96h,NS1 inh,Pf growth 48h,CHX counter,Shiga toxin inh
O=C(CCN1C(=O)/C(=C/c2ccccc2)SC1=S)NC1CCS(=O)(=O)C1 (stereo not drawn),·,13µM,–,?,–,–
CC(=O)N1CCN(S(=O)(=O)c2cccc(C(=O)OCc3cccc(F)c3)c2)CC1,·,–,·,–,·,·
CC1=NN(c2nc(-c3ccc(C)cc3)cs2)C(=O)C1N=Nc1ccc(C(N)=O)cc1 (stereo not drawn),–,–,·,–,14.9,–
CCCc1cc(=O)[nH]c(SCC(=O)NCC2COc3ccccc3O2)n1 (stereo not drawn),·,–,·,–,·,·
Cc1ccc(C)c(N/C(N)=N/c2nc(C)cc(C)n2)c1,–,?,–,11.7µM,–,–
CCOCCCn1c(C)nc2c[n+](CC(=O)c3ccc4ccccc4c3)cc(Br)c21,–,?,–,?,–,–
NC1=C(O)C(=O)[C@H](c2c[nH]c3ccc(OCc4ccccc4)cc23)O1,·,·,–,·,·,·
Cc1cccc(N2CCc3c2nc2ccc(Br)cc2c3N)c1,?,–,–,?,16,–
O=C(CCC1CCCCC1)NC1=NCCS1,–,10µM,–,–,–,–
CC(C)Cc1[nH]c(=O)c(C#N)c2c1COC(C)(C)C2,–,·,–,–,–,–
O=C(Nc1ccc(Cl)cc1)c1ccc2nsnc2c1,–,–,·,–,35,97
O=C(CCl)Nc1cccc(Oc2ccccc2)c1,–,4.7µM,·,?,–,–
COc1cc(SC)ccc1C(=O)Nc1c(C)cccc1C,–,?,–,?,13,–
O=C(Nc1ccc(-c2nc3ncccc3o2)cc1)c1ccc([N+](=O)[O-])o1,–,–,–,9.28µM,–,–
COc1ccc(C(=O)OCCNC(=O)c2ccncc2)cc1OC,–,–,–,–,–,–
CC(C)C(C(=O)NC1CCCC1)N(CC1CCCO1)C(=O)CNS(=O)(=O)c1ccc(F)cc1 (stereo not drawn),·,?,–,?,–,–
N#Cc1cc2c(nc1SCC(=O)Nc1ccc(Cl)cc1)C1CCN2CC1,–,–,–,13.1µM,22.8,–
O=C(CCc1nnc(CCCCc2ccccc2)o1)N1CCCCC1CCO (stereo not drawn),–,–,–,–,–,–
Cc1ccc(SCC(=O)Nc2ccc(-c3nnc(-c4ccco4)o3)cc2)cc1,–,–,–,?,16,43
CC(=O)N/C(=C\c1ccccc1)C(=O)OCc1cc(C)ccc1C,–,–,–,–,–,–
O=C(CCNC(=O)c1ccc([N+](=O)[O-])cc1)NCCC1=CCCCC1,·,–,·,–,·,·
CCOC(=O)C1CCCCN1Cc1cccc(OCc2ccccc2)c1 (stereo not drawn),?,13.1µM,–,–,–,–
CC1Sc2ccc(S(=O)(=O)N3CCC(C(=O)N(C)Cc4ccco4)CC3)cc2NC1=O (stereo not drawn),·,–,–,12µM,–,–
COCc1cccc(N2C(=O)CC(C3C=C(C)C4C(=O)N(c5cccc(COC)c5)C(=O)C4C3)C2=O)c1 (stereo not drawn),–,–,·,–,–,–
CCOC(=O)Cc1c(C)nc2cc(-c3ccc(C(C)(C)C)cc3)[nH]n2c1=O,–,·,–,–,–,–
SMILES,FBPA Giardia inh,Pf growth 96h,NS1 inh,Pf growth 48h,CHX counter,Shiga toxin inh
COc1ccc(OC)c(CNn2c(-c3cccc(C)c3)nc3ccccc3c2=O)c1,–,8.28µM,–,·,–,–
Cc1ccc(C2NC(=O)NC3=C2CCc2ccccc23)cc1 (stereo not drawn),–,–,–,–,57.2,70.6
O=C(NCc1cccnc1)c1nc(-c2ccccc2)n(-c2ccccc2)n1,·,3.3µM,–,–,–,–
C/C(=N\NC(=O)C(C)Oc1ccc([N+](=O)[O-])cc1)c1ccccn1 (stereo not drawn),?,2.1µM,–,?,–,–
O=C(NCCCN1CCOCC1)c1ccc2c(c1)N(Cc1ccc(F)cc1)CCS2,·,?,–,?,–,–
COc1ccc(-n2c(Cc3cccn3C)nnc2SCC(=O)N2CCC(C)CC2)cc1,–,0.37µM,?,?,–,–
CC(=O)Nc1ccc(S(=O)(=O)N2CCN=C2SCc2ccc(F)cc2)cc1,·,15µM,–,?,–,–
COC(=O)N1CCN(c2ccc(OC)cc2)CC1,–,·,–,–,9.4,–
CCC/C=C(\CCC)C(NC(=O)c1ccccc1)c1ccccc1 (stereo not drawn),–,·,·,·,·,·
COC(CN(C)C(=O)C1CCCN(S(=O)(=O)c2ccc3c(c2)oc(=O)n3C)C1)OC (stereo not drawn),–,?,–,–,–,–
Cc1ccc(-c2cc(N)nc(-c3ccccc3)c2)cc1,–,–,–,–,28,60
CC(=O)Nc1cccc(NC(=O)c2ccc([N+](=O)[O-])cc2Cl)c1,–,–,–,–,–,–
NS(=O)(=O)c1cccc(C(=O)NC2CCSc3ccccc32)c1 (stereo not drawn),–,–,?,–,–,–
COc1ccc(CC(=O)Nc2cc(S(=O)(=O)N3CCCCC3)ccc2C)cc1OC,–,–,·,?,–,–
O=c1c([N+](=O)[O-])c(N2CCCC2)c2ccccc2n1-c1ccccc1,–,?,–,–,–,–
COC(=O)c1ccccc1S(=O)(=O)N1CCc2nc(-c3ccccc3)c3c(c2C1)CO[C@@H](C)C3,–[12.9 µM],·,·,·,·,·
COc1cc(NC(=S)NC(=O)c2ccco2)ccc1NC(=O)C(C)C,–,?,–,–,–,–
C=CCN(c1ccccc1OC)S(=O)(=O)c1cccc(C(=O)NCc2cccs2)c1,·,12µM,·,12µM,·,·
S=C(Nc1ccc(Cl)cc1)NN1CCOCC1,–,?,–,–,–,–
O=C(COC(=O)C1CC2C=CC1C2)NCCc1ccccc1 (stereo not drawn),–,–,–,–,20,–
CCOC(=O)c1c(C(=O)OCC)c(C)n(CCc2ccccc2)c1C,–,9.3µM,–,?,–,–
Cc1nn(C)cc1S(=O)(=O)N1CCN(c2cccc(Cl)c2)CC1,–,?,–,–,–,–
O=C(CSc1nnc(NC(=O)c2ccc(F)cc2F)s1)NC1CCCC1,–,–,–,–,22,–
COc1ccccc1C(CNC(=O)CNC(=O)c1ccccc1Cl)N1CCCC1 (stereo not drawn),·,–,·,–,·,·
COc1cc2c(cc1OC)C(c1cc3ccccc3oc1=O)=NC(C)(C)C2,–,–,–,8.3µM,–,–
CCOC(=O)CN1C(=O)S/C(=C/c2ccc(N3CCCCC3)o2)C1=O,–,–,–,–,–,–
Cc1cccc(C2=NN(c3ccccc3)[C@H](CO)[C@H]2c2ccccc2)c1,–,·,·,·,–,–
NC(=O)c1ccccc1N/C=C/C(=O)c1ccccc1,–,–,–,–,47,56
CCOC(=O)/C=C1\CC(C(=O)OCC)Oc2ccccc21 (stereo not drawn),–,·,·,·,–,–
